Assay outcomes from PubChem.
AmpC inh detg: inhibitors of E. coli AmpC beta-lactamase with detergent. Potency, µM (titrated, usually from 114 µM), inactives show at the top dose activity change, negative = inhibition, most hits filed as inhibitors. AmpC hydrolysis of nitrocefin, absorbance 480 nm, 0.01% Triton. P00811. 370,000 tested, 0.041% active. AID 485294;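 also: 0% = no-compound wells and -100% = no-enzyme wells; nearly all actives have a fitted effect of over 25% in size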
Target sequence (P00811 whole entry, looked up): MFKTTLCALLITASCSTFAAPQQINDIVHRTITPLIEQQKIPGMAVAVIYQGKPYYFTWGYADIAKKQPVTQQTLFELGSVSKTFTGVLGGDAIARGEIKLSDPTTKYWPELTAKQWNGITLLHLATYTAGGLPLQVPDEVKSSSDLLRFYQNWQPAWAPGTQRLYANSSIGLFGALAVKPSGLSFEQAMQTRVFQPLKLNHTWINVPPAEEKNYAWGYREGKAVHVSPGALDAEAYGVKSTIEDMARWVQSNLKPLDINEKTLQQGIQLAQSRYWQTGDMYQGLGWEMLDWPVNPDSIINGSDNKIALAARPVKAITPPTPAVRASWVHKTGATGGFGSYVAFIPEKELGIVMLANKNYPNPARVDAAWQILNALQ
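20 mM phosphate pH 7.0 + 0.01% (detergent screen) or 0.0001% Triton X-100; 5.3 nM AmpC reagent; cpd preinc 15 min RT; nitrocefin (800 uM stock) to start; A480 q20 s × 4 min; Activity was normalised to no-enzyme and no-compound control wells.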
Pf growth 96h: inhibits malaria parasite growth, 96 h | AID 504834 | P. falciparum luciferase reporter growth, 96 h | Potency, µM (titrated, usually from 28.7 µM), without a hit: top-dose activity change, negative = inhibition, actives largely listed as inhibitors | 320,000 tested, 6.9% active; also: % is scaled to controls: 0 for no effect and ±100 for the full control effect
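Two-generation exposure (96 h) targets delayed-death phenotype. Reporter parasites carrying integrated firefly luciferase, in red cells at 2% hematocrit and 0.05% parasitemia final, kept at 37 C, 5% CO2; luminescence loss indicates inhibition.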
SARS PLpro yeast: inhibitors of SARS-CoV papain-like protease in yeast; S. cerevisiae expressing SARS-CoV PLpro, growth rescue; Potency, µM (series often up to 32.9 µM), without a hit: top-dose activity, positive = growth rescue, hits mostly activators; 330,000 tested, 0.19% active; calls by dose curve; also: 0% is about no effect; nearly all actives have a fitted effect of over 55% in size
Pf growth 48h: inhibits P. falciparum growth in the first generation, 48 h; P. falciparum luciferase growth in erythrocytes, 48 h; 310,000 tested, 5.9% active; Potency, µM (top dose mostly 28.7 µM), inactives show top-dose activity change, negative = inhibition, most hits filed as inhibitors; also: % is scaled to controls: 0 for no effect and ±100 for the full control effect
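Read-out is firefly luciferase luminescence from an integrated reporter in P. falciparum, so falling signal marks reduced parasite growth. Infected erythrocytes were at 2% hematocrit and 0.1% parasitemia (final) in Albumax-supplemented RPMI 1640.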
Sm TGR inh: inhibitors of Schistosoma mansoni thioredoxin glutathione reductase; Potency, µM (doses to about 114 µM), inactives show top-dose activity change, negative = inhibition, most hits filed as inhibitors; 360,000 tested, 3% active; AID 485364; purified TGR, DTNB reduction, TNB absorbance 405 nm; also: % is scaled to controls: 0 for no effect and ±100 for the full control effect; nearly all actives have a fitted effect of over 60% in size
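First, TGR (20 nM dispensed) and NADPH were mixed with compound. Second, a 15 min room-temperature incubation followed. Third, further NADPH and then DTNB were added to start the reaction. Finally, TNB absorbance was monitored kinetically.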
AmpC no deterg: blocks E. coli AmpC beta-lactamase in detergent-free assay | P00811 | AmpC nitrocefin hydrolysis, absorbance 480 nm, 0.0001% Triton | Potency, µM (top dose mostly 57.1 µM), inactives show at the highest dose activity change, negative = inhibition, actives largely listed as inhibitors | 330,000 tested, 0.52% active | AID 485341;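 also: plate controls were no compound for no effect and no enzyme for full effect; nearly all actives have a fitted effect of over 20% in size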
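AmpC (5.3 nM in the dispensed reagent) in 20 mM phosphate pH 7.0 with 0.01% (detergent screen) or 0.0001% Triton X-100 was preincubated with compounds for 15 min at room temperature. Nitrocefin was then added from an 800 uM solution, and hydrolysis was followed at 480 nm.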
Starred values were filed as active, the others as inactive; ? = inconclusive; . = no result given; ! = repeats disagree; [ ] = another dose, or the depositor's remark. Only some compounds are listed: those with a hit (about 12% of all), similar ones and a draw of the others. Unless noted, calls follow the shape of the dose curve; as a rule, active = well fitted curve in the direction sought with a large enough effect; inconclusive = small, poorly fitted or top-dose-only effect, or another doubt; inactive = no such curve, though single readings can be large; an effect the other way counts as inactive or inconclusive. Potency is read from the fitted curve at half-maximal effect.

SMILES	AmpC inh detg	Pf growth 96h	SARS PLpro yeast	Pf growth 48h	Sm TGR inh	AmpC no deterg
CSCC[C@H](NC(=O)[C@@H]1Cc2ccccc2CN1)C(=O)Nc1ccc2c(c1)OCO2	-1%	?	-5%	9.3µM*	-14%	-13%
Cc1cc(O)c(C(c2cccc(F)c2)N2CCN(c3ccccc3)CC2)c(=O)n1Cc1ccco1 (configuration not stated)	2%	.	.	.	3.2µM*	.
CCc1ccccc1NC(=O)Nc1nnc(N(CC)c2ccccc2)s1	1%	.	.	.	1%	.
CCOC(=O)C1(CC2CCCCO2)CCN(Cc2nc3ccccc3nc2C)CC1 (configuration not stated)	3%	12µM*	0%	?	-13%	37%
CCN1CCN(c2ccc(NC(=O)c3ccc4c(c3)[nH]c(=O)n4Cc3ccc(F)cc3)cc2)CC1	1%	13µM*	26%	7.4µM*	-5%	67%
Cc1nn(-c2ccc(F)cc2)c(-n2cccc2)c1C(=O)N1CCN(c2ccc(F)cc2)CC1	16%	.	.	.	1%	.
CCc1nnc2n1N=C(c1ccc(-c3cc(Cl)ccc3Cl)o1)CS2	?	9.3µM*	3%	.	27%	-31%
COc1ccc(S(=O)(=O)N2CCN(c3ccccn3)CC2)cc1OC	?	44%	.	2%	2%	.
O=S1(=O)N=C(N/N=C/C=C/c2ccccc2)c2ccccc21	?	13µM*	-14%	?	-12%	-30%
COc1ccc(-c2noc(C3CCCN(S(=O)(=O)c4cccc(Cl)c4C)C3)n2)cc1OC (configuration not stated)	-18%	?	9%	13µM*	23%	-3%
CC(C)c1ccc(N2C(=O)NC(=O)/C(=C\c3cnc(-c4ccccc4)nc3)C2=O)cc1	5%	196%	10%	78%	11µM*	-30%
COc1ccccc1NC(=O)C(C/C=C(\C)Cl)C(C)=O (configuration not stated)	-10%	1%	0%	9%	-2%	-6%
O=C(Nc1cccc(S(=O)(=O)N2CCOCC2)c1)C1CCCN(C(=O)c2ccc(Cl)cc2)C1 (configuration not stated)	3%	10µM*	5%	?	4%	49%
COC(C/C=C/C(=O)COCc1ccccc1)OC	-1%	33%	-4%	47%	16µM*	-29%
Cc1ccc(O)c(N=Nc2ccc(S(=O)(=O)N3CCOCC3)cc2)c1	0%	?	0%	5.2µM*	0%[57.1 µM]	15%
COc1ccccc1N(Cc1cc(=O)[nH]c2ccccc12)C(=O)C(C)C	-7%	?	5%	?	-16%	-9%
CN(C(=O)COC(=O)CNC(=O)c1cccs1)c1c(N)n(Cc2ccccc2)c(=O)[nH]c1=O	-5%	?	2%	41%	19%	-15%
O=C(Nc1cccc(S(=O)(=O)NC2=NCCC2)c1)c1cc(Cl)ccc1[N+](=O)[O-]	-9%	19%	-1%	?	-12%	-4%
Cc1cccc(NC(=O)CSc2nnc(-c3cccs3)o2)c1	16%	.	.	.	-5%	.
Cc1c(N2C(=O)/C(=C/C3CC=CCC3)SC2=S)c(=O)n(-c2ccccc2)n1C (configuration not stated)	-7%	-4%	-1%	-15%	7.9µM*	-7%
Cn1nc(C(F)(F)F)c(/C=N/OC(=O)c2ccccc2Cl)c1SCc1ccccc1Cl	0%	?	0%	13µM*	5%	-7%
O=C(O)c1ccc2c(c1)C(=O)N([C@H](Cc1ccc(O)c(O)c1)C(=O)O)C2=O	?	-5%	-1%	-1%	13µM*	-15%
C[n+]1cccc2cccc([O-])c21	-6%	?	-1%	3.3µM*	50µM*	-7%
CCN1C(=O)c2cccc3c(S(=O)(=O)N(C(=O)c4ccncc4)c4ccc(OC)cc4)ccc1c23	-14%	13µM*	-33%	15µM*	-12%	207%
Cc1ccc(-c2[nH]c(-c3ccc(C(=O)O)cc3)nc2-c2ccccc2)cc1	-14%	10µM*	-21%	-32%	-7%	-45%
SMILES	AmpC inh detg	Pf growth 96h	SARS PLpro yeast	Pf growth 48h	Sm TGR inh	AmpC no deterg
CCC(C(=O)NCCc1c[nH]c2ccc(C)cc12)c1ccccc1 (configuration not stated)	?	15µM*	0%	?	14%	107%
Cc1cccc(C)c1N1C(=O)CC(N2CCSCC2)C1=O (configuration not stated)	-1%	0%	-5%	-19%	45µM*	-13%
COCCOC(=O)C1=C(C)OC(N)=C(C#N)C1c1ccc2c(c1)OCO2 (configuration not stated)	2%	.	5%	-12%	-26%	-3%
Cc1ccc2[nH]c(=O)c(CN(CCO)Cc3nnnn3CCc3ccccc3)cc2c1	-10%	8.3µM*	-5%	8%	-1%	12%
Cc1c(C(=O)NCC2CCCO2)oc2ccc(Br)cc12 (configuration not stated)	2%	96%	-9%	71%	4%	-53%
Cc1ccccc1OCC(=O)N/N=C/c1ccc(N2CCOCC2)o1	-6%	-19%	0%	-1%	7.9µM*	63%
CC(C)Sc1ncc(Cl)c(C(=O)Nc2ccc(S(=O)(=O)N3CCCCC3C)cc2)n1 (configuration not stated)	18%	.	.	.	-4%	.
CC1CCN(C(=O)C(C)c2ccc([N+](=O)[O-])cc2)CC1 (configuration not stated)	3%	-2%[5.75 µM]	-1%	-17%	20%	-4%
O=C(Nc1ccc(N2CCN(C(=O)c3ccco3)CC2)cc1)c1ccc2c(c1)OCO2	-10%	?	12%	13µM*	1%	-41%
COc1ccc(S(=O)(=O)N2CCOCC2)cc1N(C)S(=O)(=O)c1ccc(C)cc1	3%	30%	-3%	-26%	-12%	77%
O=C(NCc1ccccc1)c1onc(CS(=O)(=O)c2ccccn2)c1C(=O)NCc1ccccc1	?	?	4%	?	-2%	42%
COc1cc2c(cc1OC)CN(S(=O)(=O)/C=C/c1ccccc1)CC2	-5%	-19%	1%	?	-6%	64%
CC(=O)/C(CN1CCCCC1)=N\O	-7%	.	-2%	2%	0%	-10%
COc1ccc(OC)c(S(=O)(=O)Nc2ccc(OCC(=O)O)cc2)c1	?	?	-2%	.	0%	-8%
CN1N=C(C(=O)N2CCc3c([nH]c4ccccc34)C2c2ccccc2Cl)CCC1=O (configuration not stated)	6%	10µM*	-1%	1.7µM*	-12%	81%
CCCc1cc(=O)[nH]c2nnc(SCC(=O)Nc3ccc(OC)cc3)n12	-1%	.	.	.	-1%	.
CCOC(=O)c1c(N)sc2c1CCN(Cc1ccccc1)C2	.	0.95µM*	.	3.8µM*	.	.
COc1ccc(C2C(C(=O)Nc3cc(OC)c(OC)c(OC)c3)c3ccccc3C(=O)N2C)cc1OC (configuration not stated)	-2%	51%	1%	12µM*	6%	101%
